Source: PubChem BioAssay (NCATS)
Inconclusive results are not listed. Where a call stands in place of a potency, no number is given. Activity calls are given as the source filed them. Calls come from the whole dose curve; as a rule, active = well fitted inhibition curve with a large enough effect; inconclusive = small, poorly fitted or top-dose-only effect; inactive = flat fitted curve, though single readings scatter.

How the values were obtained:
Experiment in all cases: qHTS profiling for inhibitors of Plasmodium falciparum proliferation (AID 504749); note: nearly all actives have a fitted effect of over 60% in size
Settings in all cases: P. falciparum in erythrocytes, SYBR Green DNA, 72 h; series mostly up to 28.7 µM
CP237 = tested on: CP237
In short: (§1)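 Three-day growth assay of blood-stage parasites in erythrocytes (0.3% parasitemia, 2.5% hematocrit) at 37 C, 5% CO2, quantified by SYBR Green DNA staining after overnight detergent lysis.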

CP238 = tested on: CP238
In short: as §1

CP247 = tested on: CP247
In short: as §1

CP250 = tested on: CP250
In short: as §1

CP252 = tested on: CP252
In short: as §1

CP256 = tested on: CP256
In short: as §1

CP260 = tested on: CP260
In short: as §1

CP262 = tested on: CP262
In short: as §1

CP265 = tested on: CP265
In short: as §1

CP266 = tested on: CP266
In short: as §1
Potency is the fitted concentration of half-maximal effect.

SMILES	Potency (CP237)	Potency (CP238)	Potency (CP247)	Potency (CP250)	Potency (CP252)	Potency (CP256)	Potency (CP260)	Potency (CP262)	Potency (CP265)	Potency (CP266)
O=c1ccc2ccccc2o1	inactive	inactive	inactive	inactive	inactive	inactive	inactive	inactive	inactive	inactive
NC(CO)(CO)CO	inactive	inactive	inactive	inactive	inactive	inactive	inactive	inactive	inactive	inactive
CCOc1ccc2nc3cc(N)ccc3c(N)c2c1	4.47 µM (active)	5.01 µM (active)	10 µM (active)	8.91 µM (active)	7.08 µM (active)	4.47 µM (active)	3.98 µM (active)	–	11.2 µM (active)	–
N[C@H](CO)C(=O)O	inactive	inactive	inactive	inactive	inactive	inactive	inactive	inactive	inactive	inactive
CC(O)(P(=O)(O)O)P(=O)(O)O	inactive	inactive	inactive	inactive	inactive	inactive	inactive	inactive	inactive	inactive
c1ccc(OCc2ccc(CCCN3CCOCC3)cc2)cc1	inactive	inactive	inactive	inactive	inactive	inactive	inactive	inactive	–	inactive
CC[N+](CC)(CCNC(=O)C(=O)NCC[N+](CC)(CC)Cc1ccccc1Cl)Cc1ccccc1Cl	3.16 µM (active)	2.51 µM (active)	3.55 µM (active)	2.51 µM (active)	4.47 µM (active)	0.398 µM (active)	1.58 µM (active)	0.849 µM (active)	0.562 µM (active)	2.69 µM (active)
O=C(O)CNC(=O)c1ccccc1	inactive	inactive	inactive	inactive	inactive	inactive	inactive	inactive	inactive	inactive
CN1C2CCC1CC(OC(=O)c1c[nH]c3ccccc13)C2 (stereo not given)	inactive	inactive	inactive	inactive	inactive	inactive	inactive	inactive	inactive	inactive
CC(=O)Nc1c(I)cc(I)c(C(=O)O)c1I	inactive	inactive	inactive	inactive	inactive	inactive	inactive	inactive	inactive	inactive
CCCCOc1cc(C(=O)NCCN(CC)CC)c2ccccc2n1	inactive	inactive	inactive	inactive	inactive	inactive	inactive	–	inactive	–
O=C(Nc1ccc(Cl)c(Cl)c1)C1CC1	inactive	inactive	inactive	inactive	inactive	inactive	inactive	inactive	inactive	inactive
CC(=O)Oc1ccc(C(c2ccc(OC(C)=O)cc2)c2ccccn2)cc1	inactive	inactive	inactive	inactive	inactive	inactive	inactive	inactive	inactive	inactive
CCOc1ccc(NC(=O)CC(C)O)cc1 (stereo not given)	inactive	inactive	inactive	inactive	inactive	inactive	inactive	inactive	inactive	inactive
Nc1ccc(/C=C/c2ccc(N)cc2S(=O)(=O)O)c(S(=O)(=O)O)c1	inactive	inactive	inactive	inactive	inactive	inactive	inactive	inactive	inactive	inactive
CC(=O)OCC(=O)NCCCOc1cccc(CN2CCCCC2)c1	inactive	inactive	inactive	inactive	inactive	inactive	inactive	inactive	inactive	inactive
c1ccc(-c2ccc(C(c3ccccc3)n3ccnc3)cc2)cc1 (stereo not given)	8.91 µM (active)	–	7.94 µM (active)	–	10 µM (active)	–	–	inactive	–	–

SMILES	Potency (CP237)	Potency (CP238)	Potency (CP247)	Potency (CP250)	Potency (CP252)	Potency (CP256)	Potency (CP260)	Potency (CP262)	Potency (CP265)	Potency (CP266)
C[C@@H]1CN(CCCn2c3ccccc3c3ccccc32)C[C@H](C)N1	11.2 µM (active)	–	4.47 µM (active)	–	–	–	11.2 µM (active)	–	7.94 µM (active)	inactive
CCCCc1nc(Cl)c(CO)n1Cc1ccc(-c2ccccc2-c2nn[nH]n2)cc1	inactive	–	–	–	10 µM (active)	–	–	inactive	–	–
c1ccc(CNCCNCc2ccccc2)cc1	3.16 µM (active)	–	–	inactive	–	–	–	inactive	–	–
Cc1ccc(O)c2ncccc12	inactive	inactive	inactive	inactive	inactive	inactive	–	inactive	inactive	inactive
COc1cc2c(cc1OC)C(=O)C(CC1CCN(Cc3ccccc3)CC1)C2 (stereo not given)	inactive	–	inactive	–	inactive	inactive	inactive	inactive	–	inactive
CC(C)(C)CC(C)(C)c1ccc(O)c(Cc2ccc(Cl)cc2Cl)c1	2.51 µM (active)	1.41 µM (active)	3.16 µM (active)	3.16 µM (active)	1 µM (active)	3.55 µM (active)	2 µM (active)	–	3.16 µM (active)	4.78 µM (active)
CC(C)=CCC1C(=O)N(c2ccccc2)N(c2ccccc2)C1=O	11.2 µM (active)	inactive	inactive	–	–	–	–	–	inactive	inactive
CN1CCN(CCCN2c3ccccc3Sc3ccc(S(=O)(=O)N(C)C)cc32)CC1	3.98 µM (active)	–	–	–	inactive	–	–	inactive	3.55 µM (active)	inactive
CNCCC(Oc1ccccc1C)c1ccccc1 (stereo not given)	inactive	–	–	inactive	inactive	–	inactive	inactive	–	–
Cc1ccc(C(=O)C(C)CN2CCCCC2)cc1 (stereo not given)	inactive	inactive	inactive	inactive	inactive	inactive	–	inactive	10 µM (active)	inactive
Oc1c(I)cc(Cl)c2cccnc12	inactive	11.2 µM (active)	12.6 µM (active)	5.01 µM (active)	11.2 µM (active)	2.51 µM (active)	–	–	–	inactive
CN(C)CCOc1ccccc1Cc1ccccc1	3.16 µM (active)	7.94 µM (active)	–	–	–	–	2.51 µM (active)	–	2.24 µM (active)	–
C#C[C@]1(O)CC[C@H]2[C@@H]3CCc4cc(OC5CCCC5)ccc4[C@H]3CC[C@@]21C	inactive	inactive	inactive	inactive	inactive	–	inactive	–	–	–
COc1cc(-c2ccc(=O)[nH]n2)ccc1OC(F)F	0.112 µM (active)	–	–	inactive	inactive	3.16 µM (active)	–	–	0.316 µM (active)	inactive
CC(=O)Oc1ccc(C(=C2CCCCC2)c2ccc(OC(C)=O)cc2)cc1	inactive	inactive	inactive	inactive	inactive	inactive	–	inactive	inactive	inactive
CC(C)(C)CC(C)(C)c1ccc(OCCOCC[N+](C)(C)Cc2ccccc2)cc1	2.51 µM (active)	4.47 µM (active)	3.98 µM (active)	4.47 µM (active)	5.01 µM (active)	4.47 µM (active)	1.41 µM (active)	–	4.47 µM (active)	4.26 µM (active)
